# From PubChem BioAssay AID602295 (Broad Institute, 2012)
# Activity calls are given as the source filed them.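 Rule for the calls: active = every separate test run called active, meaning the signal drops and a potency is fitted within twice the top valid dose; inconclusive = runs disagree, poor fit, or flat partial inhibition; inactive = all runs inactive, flat, opposite direction or too weak.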
# Target: Mitogen-activated protein kinase 3 (Homo sapiens) (UniProt P27361)
# Experiment: inhibition of MAPK3 kinase activity – biochemical, ADP-Glo luminescence, cherry pick, set 2, selectivity assay for Dyrk1A inhibitor NFAT project, dose response (AID 602295)
# Sequence of Mitogen-activated protein kinase 3 (Homo sapiens) (P27361 whole entry, looked up): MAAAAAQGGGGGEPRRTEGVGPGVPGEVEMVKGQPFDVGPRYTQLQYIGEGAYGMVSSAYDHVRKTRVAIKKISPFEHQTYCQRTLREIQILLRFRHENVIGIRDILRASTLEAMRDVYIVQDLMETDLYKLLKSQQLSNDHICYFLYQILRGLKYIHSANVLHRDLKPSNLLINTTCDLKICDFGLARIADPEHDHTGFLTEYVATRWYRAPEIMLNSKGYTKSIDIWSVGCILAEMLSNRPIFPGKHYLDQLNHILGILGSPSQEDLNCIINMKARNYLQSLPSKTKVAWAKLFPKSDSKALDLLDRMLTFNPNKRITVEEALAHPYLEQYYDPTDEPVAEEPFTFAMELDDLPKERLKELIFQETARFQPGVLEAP
smiles,measurement,value
COc1ccc2c(c1)[nH]c1c(C)nccc12,outcome,inactive
